Results published in PubChem BioAssay (NCI).
This is part of a sample that, as a whole, favours compounds with a hit. Of some 83,000 tested, about 20% had one in any assay.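 96-well plates, one dose, 48 hours. Percent growth reported; active if below 10.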 Values without a mark were called inactive. Active and inactive are the calls of the source.

Key:
Experiment in all cases: NCI-60 one-dose screen, 48 h (100 = growth as untreated, 0 = no growth, -100 = all killed)
Conditions in all cases: 10 µM unless noted
SK-MEL-2 melanoma = system: SK-MEL-2 melanoma
EKVX NSCLC = system: EKVX NSCLC
SN12C renal = system: SN12C renal
UO-31 renal = system: UO-31 renal
TK-10 renal = system: TK-10 renal
ACHN renal = system: ACHN renal
CAKI-1 renal = system: CAKI-1 renal
A498 renal = system: A498 renal
CCRF-CEM leukemia = system: CCRF-CEM leukemia
MOLT-4 leukemia = system: MOLT-4 leukemia

Row | SMILES | growth (SK-MEL-2 melanoma) | growth (EKVX NSCLC) | growth (SN12C renal) | growth (UO-31 renal) | growth (TK-10 renal) | growth (ACHN renal) | growth (CAKI-1 renal) | growth (A498 renal) | growth (CCRF-CEM leukemia) | growth (MOLT-4 leukemia)
1 | C=C(C)[C@@H]1CC[C@]2(CN)CC[C@]3(C)[C@H](CC[C@@H]4[C@@]5(C)CCC(=O)NC(C)(C)[C@@H]5CC[C@]43C)[C@@H]12 | 98.8% | 87.3% | 65.6% | 58.9% | 114% | 69.1% | 59.9% | 96.2% | 20.9% | 
2 | Cc1ccc(-c2nn(Cc3cn(-c4cc(C)nc5ccccc45)nn3)c3ncnc(N)c23)cc1 | 76.2% | 57.3% | 31.1% | 17.6% | 31.8% | 31.9% | 20.8% | -2.48% (active) | 63.1% | 
3 | CC(C)=CCC[C@](C)(O)[C@H]1CC[C@]2(C)[C@@H]1CC[C@@H]1[C@@]3(C)C/C(=C/c4cccc([N+](=O)[O-])c4)C(=O)C(C)(C)[C@@H]3CC[C@]12C | 115% | 92.6% | 81.1% | 69.3% | 128% | 98.9% | 51.9% | 92.6% | 76.3% | 
4 | CC1(C)CC[C@]2(C(=O)NCCNCCN)CC[C@]3(C)C(=CC[C@@H]4[C@@]5(C)CCC(=O)C(C)(C)[C@@H]5CC[C@]43C)[C@@H]2C1 | 82.4% | 94.8% | 14.2% | 87.8% | 127% | 12.2% | 27.1% | 81.5% | -17.8% (active) | 
5 | Nc1c(Cl)cc(N=Nc2ccccc2)cc1Cl | 61.3% | 69% | 95.4% | 62.2% | 12.8% | 97.4% | 89.9% | 73.6% |  | 
6 | CCC(CC)C(=O)OC(C)COc1ccc(C(C)(C)C)cc1 (stereo unspecified) | 101% | 105% | 99.4% | 97.3% | 97% | 102% | 98.8% | 87.8% | 93% | 
7 | COc1ccc(C2c3ccccc3NC(=O)N2C2CCN(C)CC2)c(OC)c1 (stereo unspecified) | 108% | 87% | 95.6% | 89.7% | 98.1% | 103% | 102% | 102% | 106% | 
8 | COc1cccc(-c2nn(-c3ccccc3)cc2-c2ccnc(NCCCNS(=O)(=O)c3ccccc3)c2)c1 | 29.7% | 46.5% | 38.7% | 13.8% | 46.9% | 28.1% | 48.4% | 42.3% | 14.4% | 
9 | CC(=O)Cc1nsc(NC(=O)c2ccoc2COc2ccccc2)n1 | 107% | 91.1% | 90.2% | 77.1% | 107% | 99.7% | 99.8% | 97.4% | 93.2% | 106%
10 | CCOC(=O)C1OC1(c1ccccc1)c1ccccc1 (stereo unspecified) | 112% | 101% | 98.7% | 88.1% | 107% | 103% | 79.5% | 106% | 100% | 105%
11 | N#C/C(=C\c1ccc(-c2ccccc2)o1)c1nc(-c2ccco2)cs1 | 106% | 37.3% | 92.3% | 55.2% | 55.8% | 93.4% | 85.2% | 125% | 95.9% | 
12 | O=C1C=Cc2ncccc2C1=O | 114% | 64.7% | 65.2% | 68.3% | 111% | 76.1% | 81.2% | 125% | -37.5% (active) | 0.968% (active)
13 | Fc1cccc(-c2[nH]nc3nc(Nc4cccnc4)sc23)c1 | 46.6% | 57% | 58.5% | 46.2% | 77.3% | 61.5% | 21.4% | 84.2% | 28.8% | 48.5%
14 | Cc1cc2nc3c4cc(O)ccc4n(CCN(C)C)c3nc2cc1C | -42.9% (active) | 2.33% (active) | 3.51% (active) | -37.5% (active) | 5.14% (active) | -33.7% (active) | -39% (active) | 9.28% (active) | 9.31% (active) | 
15 | Cc1nn(-c2ccc(Cl)cc2)c(=O)n1CCn1cnc2ccccc21 | 109% | 102% | 105% | 90.8% | 108% | 109% | 95.8% | 95.6% | 106% | 100%
16 | O=C1/C(=C\c2ccco2)SC(=S)N1CCc1ccc(O)cc1 | 104% | 91.1% | 91.6% | 54% | 130% | 96% | 83.4% | 97.1% | 44.8% | 
17 | C=C(C)[C@@H]1CC[C@]2(/C=N/Nc3ccncc3)CC[C@]3(C)[C@H](CC[C@@H]4[C@@]5(C)CCCNC(C)(C)[C@@H]5CC[C@]43C)[C@@H]12 | 110% | 99.5% | 85.2% | 85% | 120% | 100% | 74.7% | 83.8% | 67.1% | 58%
18 | COC(=O)[C@]12CC[C@@H](C)[C@H](C)[C@@H]1C1=CC[C@@H]3[C@@](C)(CC#N)C4=C(C[C@@]3(C)[C@]1(C)CC2)OC[C@]4(C)C=O | -40.2% (active) | -11.8% (active) | 1.64% (active) | 6.25% (active) | 3.82% (active) | 7.19% (active) | 9.24% (active) | -91.7% (active) | 1.66% (active) | 2.4% (active)
19 | C=C(C)[C@@H]1CC[C@]2(C)[C@H](CC=C3[C@@H]4CC(C)(C)CC[C@]4(C=O)CC[C@]32C)[C@@]1(C)CCCN | 109% | 94.5% | 66.7% | 44.6% | 81.4% | 88.4% | 61.1% | 97% | 52.9% | 
20 | N#C/C(=C\c1ccc(-c2cccc(C(F)(F)F)c2)o1)c1nc(-c2ccco2)cs1 | 103% | 43% | 89.2% | 62.8% | 49.1% | 87.2% | 87.1% | 104% | 93.7% | 
21 | C#Cc1cccc(NC(=O)C2CCCN(C(=O)CCl)C2)c1 (stereo unspecified) | 75.7% [8.25 µM] | 95.7% [8.25 µM] | 9.7% [8.25 µM] (active) | -56.7% [8.25 µM] (active) | 98.9% [8.25 µM] | -96.3% [8.25 µM] (active) | 33.8% [8.25 µM] | 99.2% [8.25 µM] | -25.9% [8.25 µM] (active) | -7.04% [8.25 µM] (active)
22 | Cc1cccc2c1NC(=O)[C@@]21[C@H](C(=O)c2ccccc2)[C@]2(C(=O)Nc3ccccc32)[C@H]2CCCN21 | 18.1% [100 µM] | 30.6% [100 µM] | 10.3% [100 µM] | 30.5% [100 µM] | 39% [100 µM] | 5.91% [100 µM] (active) | 11.6% [100 µM] | 39.8% [100 µM] | 5.86% [100 µM] (active) | 12.3% [100 µM]
23 | Cn1c2c(c3ccc(Cl)cc31)-n1cccc1C2=O | 84.6% | 86.4% | 74.5% | 57.5% | 88.2% | 78.2% | 83.2% | 89.6% | 85.7% | 64.2%
24 | C[C@@H](Oc1ccc(C(=O)NS(=O)(=O)C(C)(C)C)cc1C(F)(F)F)c1ccc(Oc2ccccc2)cn1 | 38.2% | 65% | 61.2% | 58.8% | 79.1% | 61.8% | 38.8% | -0.737% (active) | 25.9% | 57.3%
